A selection: hits, their analogues and other compounds. The true share with any hit is near 10%.
HPGD block = blocks human HPGD enzyme activity; P15428; purified HPGD, NADH fluorescence kinetic, PGE2 substrate; Potency, µM, for inactives: top-dose activity change, negative = inhibition, actives largely listed as inhibitors; 150,000 compounds, 4.3% hits; AID 894; active = well fitted inhibition curve with a large enough effect, not every such curve was filed as active; inconclusive = small, poorly fitted or top-dose-only effect, or another doubt; inactive = no such curve, though single readings can be large or run the other way; note: potency is the fitted concentration of half-maximal effect
Target sequence (P15428 whole entry, looked up): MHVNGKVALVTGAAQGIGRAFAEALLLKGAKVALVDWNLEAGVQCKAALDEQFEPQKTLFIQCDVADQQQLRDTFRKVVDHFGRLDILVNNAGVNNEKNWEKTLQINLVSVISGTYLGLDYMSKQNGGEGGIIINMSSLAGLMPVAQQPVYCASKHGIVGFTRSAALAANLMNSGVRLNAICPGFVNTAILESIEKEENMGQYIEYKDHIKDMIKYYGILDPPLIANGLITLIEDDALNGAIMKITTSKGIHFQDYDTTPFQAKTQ
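20 nM HPGD preincubated 15 min at room temperature with compound in 50 mM Tris-HCl pH 8, 0.01% Tween 20. Started with 1 mM NAD+ and 30 uM prostaglandin E2; NADH fluorescence (360/450 nm) read 5 times over 30-s intervals, last minus first.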
GLA inh pH 4.5 = blocks human alpha-galactosidase A at pH 4.5. P06280. purified enzyme, 4-MU-alpha-Gal fluorescence, pH 4.5. activity change, negative = inhibition, % at 105 µM. 230,000 tested, under 10 active. AID 1467;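 note: 0% = full activity with enzyme and -100% = basal without enzyme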
Target sequence (P06280 whole entry, looked up): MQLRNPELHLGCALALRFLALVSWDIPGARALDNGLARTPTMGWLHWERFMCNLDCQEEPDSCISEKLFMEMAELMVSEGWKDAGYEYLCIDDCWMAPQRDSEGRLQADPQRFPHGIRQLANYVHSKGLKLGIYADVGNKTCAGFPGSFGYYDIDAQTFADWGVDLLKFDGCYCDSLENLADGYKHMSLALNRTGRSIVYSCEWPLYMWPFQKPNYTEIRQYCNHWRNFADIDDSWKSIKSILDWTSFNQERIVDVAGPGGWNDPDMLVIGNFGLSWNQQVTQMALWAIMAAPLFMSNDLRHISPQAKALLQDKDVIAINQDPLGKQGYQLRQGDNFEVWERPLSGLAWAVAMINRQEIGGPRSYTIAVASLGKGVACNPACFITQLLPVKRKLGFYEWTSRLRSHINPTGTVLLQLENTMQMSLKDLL
PNC inhibitor = inhibitors of perinucleolar compartment assembly; PC3M PTB-GFP, PNC prevalence imaging, 16 h; active compounds read low; activity change (PNC), negative = inhibition, % at 10 µM; 140,000 compounds, 3.1% hits; AID 2417;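 active = readout at or below -70, meaning at least 70% loss of cells showing the perinucleolar compartment, a nuclear body marking cancer cells; inconclusive = readout between -30 and a set limit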;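 note: plate controls were DMSO wells for no effect and camptothecin positive control wells for full effect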
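PC3M cells stably expressing PTB-GFP, 750–1000 cells/well, treated 16 h at 37 °C with compound (23 nl of library stock), in duplicate. After paraformaldehyde fixation and Hoechst stain, imaged at 20x; PNC prevalence scored by image analysis.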
ALDH1A1 inh = inhibitors of human aldehyde dehydrogenase 1A1. P00352. Purified ALDH1A1, NADH fluorescence, propionaldehyde substrate. Potency, µM (titrated, usually from 75.3 µM), for the others: at the top dose activity, negative = inhibition, hits mostly inhibitors. 220,000 compounds, 7.3% hits. AID 1030; active = well fitted inhibition curve with a large enough effect, not every such curve was filed as active; inconclusive = small, poorly fitted or top-dose-only effect, or another doubt; inactive = no such curve, though single readings can be large or run the other way;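 note: potency is the fitted concentration of half-maximal effect; plate controls were no enzyme wells and a reference inhibitor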
GLA spleen mod = alpha-galactosidase A (human) modulation. P06280. human spleen homogenate, 4MU-alpha-Gal fluorescence, 40 min. Potency, µM (titrated, usually from 80 µM), for the others: at the top dose activity change, negative = inhibition, hits mostly inhibitors. 240,000 compounds, 0.008% hits;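 note: potency is the fitted concentration of half-maximal effect; 0% = enzyme with vehicle and -100% = no enzyme basal signal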
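qHTS titration in buffer at pH 5.0. Alpha-galactosidase activity in spleen homogenate was measured via 4-methylumbelliferone release from 1 mM fluorogenic substrate after 40 min at 37C and a pH 10 stop. AC50 came from Hill fits of control-normalized data.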
12-hLO inh = inhibitors of human 12-lipoxygenase (ALOX12) | 150,000 compounds, 0.12% hits | AID 1452 | P18054 | purified 12-hLO, xylenol orange hydroperoxide absorbance | Potency, µM (series often up to 57.1 µM), inactives show at the highest dose activity change, negative = inhibition, actives largely listed as inhibitors; note: potency is the fitted concentration of half-maximal effect; nearly all actives have a fitted effect of over 55% in size
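Hydroperoxide output read as Fe(III)-xylenol orange absorbance, 573-to-405 nm ratio, after 30 min reaction with 40 uM arachidonic acid. Enzyme: 150 nM purified human 12hLO, 15 min compound preincubation; 25 mM Hepes pH 7.0, room temperature.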
* = called active by the depositor; [ ] = remark or other dose. Unless noted, calls come from the whole dose curve; as a rule, active = well fitted curve in the direction sought with a large enough effect; inconclusive = small, poorly fitted or top-dose-only effect, or another doubt; inactive = no such curve, though single readings can be large; an effect the other way counts as inactive or inconclusive. Unless noted, % is set by controls: 0 for no effect and ±100 for the full control effect.

Results for CCCCC[n+]1ccn(C2=C([O-])c3ccccc3C(=O)/C2=N\S(=O)(=O)c2ccccc2)c1 ?
HPGD block: -11%; GLA inh pH 4.5: 9; PNC inhibitor: 95; ALDH1A1 inh: 5µM*; GLA spleen mod: 5%; 12-hLO inh: -1%

How did O=C(Cn1cc(C(=O)c2cccs2)c2ccccc21)NCc1ccc2c(c1)OCO2 do in these assays?
HPGD block: -5%; GLA inh pH 4.5: -5; PNC inhibitor: -10; ALDH1A1 inh: 14µM*; GLA spleen mod: 2%; 12-hLO inh: -2%

Results for CS(=O)(=O)c1sc(C#N)c2c1C(=O)CC(c1ccccc1)C2 (configuration not stated) ?
GLA inh pH 4.5: -10; ALDH1A1 inh: 59%; GLA spleen mod: 7%

How did Oc1ccc(N2CCN(C(c3ccccn3)c3nnnn3C3CCCC3)CC2)cc1 (configuration not stated) do in these assays?
HPGD block: -27%; GLA inh pH 4.5: -3; PNC inhibitor: 338; ALDH1A1 inh: 25µM*; GLA spleen mod: 2%; 12-hLO inh: -9%

How did Cn1c(SCC(=O)N2CCN(S(=O)(=O)c3ccccc3)CC2)nc2ccccc21 do in these assays?
HPGD block: -4%; GLA inh pH 4.5: 11; PNC inhibitor: 20; ALDH1A1 inh: -3%; GLA spleen mod: 1%; 12-hLO inh: -5%

What do the screens show for `O=C(O)/C=C\C(=O)Nc1ccc(N2CCN(c3ccc(F)cc3)CC2)cc1`?
GLA inh pH 4.5: 3; ALDH1A1 inh: 8.9µM*; GLA spleen mod: 2%

Results for CCC/C=C(\CCC)C(NP(=O)(c1ccccc1)c1ccccc1)c1ccc(-c2ccccc2)cc1 (configuration not stated) ?
HPGD block: -18%; GLA inh pH 4.5: -16; ALDH1A1 inh: -6%; GLA spleen mod: 4%; 12-hLO inh: -10%

Results for O=C(Nc1nnc(-c2ccco2)s1)c1ccccc1 ?
HPGD block: -25%; GLA inh pH 4.5: -2; PNC inhibitor: 34; ALDH1A1 inh: 25µM*; GLA spleen mod: inconclusive; 12-hLO inh: -1%

What do the screens show for `CCOc1ccc(C2C(C(=O)c3cccs3)=C(O)C(=O)N2CCCn2ccnc2)cc1` (configuration not stated)?
HPGD block: -19%; GLA inh pH 4.5: -6; PNC inhibitor: 65; ALDH1A1 inh: 6%; GLA spleen mod: -3%; 12-hLO inh: 1%

How did CO[C@@H]1/C=C\CC(=O)N[C@@H](C)C(=O)OC[C@@H](OC)[C@H](C)CCCC(=O)OC[C@H]1C do in these assays?
ALDH1A1 inh: -2%[13.5 µM]; GLA spleen mod: 0%[17.5 µM]

Results for Cc1ccc(NC(=O)C(c2ccc(Cl)cc2Cl)N2CCCC2)cc1 (configuration not stated) ?
HPGD block: 2%; GLA inh pH 4.5: -6; PNC inhibitor: 58; ALDH1A1 inh: 8%; GLA spleen mod: 5%; 12-hLO inh: -2%

What do the screens show for `C=CCn1c(O)c(N=O)c2ccccc21`?
GLA inh pH 4.5: 1; GLA spleen mod: 0%

How did CCN1CCN(C(=O)c2cc(S(=O)(=O)Nc3ccc(S(C)(=O)=O)cc3)ccc2Cl)CC1 do in these assays?
GLA inh pH 4.5: 8; ALDH1A1 inh: inconclusive; GLA spleen mod: -7%

Results for CC(=O)Nc1ccn(C2OC(C(COC(C)=O)NC(=O)C(CCCCNC(=O)OCc3ccccc3)NC(=O)OC(C)(C)C)C(OC(C)=O)C2OC(C)=O)c(=O)n1 (configuration not stated) ?
GLA spleen mod: -8%

Results for COc1cc(/C=C2/C(=O)NN(c3cccc(C)c3)C2=O)ccc1OC(=O)c1ccco1 ?
HPGD block: 2µM*; GLA inh pH 4.5: 3; PNC inhibitor: -7; ALDH1A1 inh: 3.2µM*; GLA spleen mod: -2%; 12-hLO inh: inconclusive

Results for CCN(CC)S(=O)(=O)c1ccc(NC(=O)COC(=O)CNS(=O)(=O)/C=C/c2ccccc2)cc1 ?
HPGD block: -15%; GLA inh pH 4.5: 5; PNC inhibitor: 24; ALDH1A1 inh: 1µM*; GLA spleen mod: -5%; 12-hLO inh: 6%

What do the screens show for `FC(F)C(F)(F)C(F)(F)C(F)(F)c1cc(-c2ccccc2)n[nH]1`?
HPGD block: 16µM*; GLA inh pH 4.5: -10; PNC inhibitor: -4; ALDH1A1 inh: 4%; GLA spleen mod: -4%; 12-hLO inh: -19%

What do the screens show for `C=CCSc1nc2c(c(=O)[nH]c(=O)n2C)n1Cc1ccc(C)cc1`?
HPGD block: 25µM*; GLA inh pH 4.5: 3; PNC inhibitor: inconclusive; ALDH1A1 inh: -11%; GLA spleen mod: 0%; 12-hLO inh: 2%

Results for CN(C)S(=O)(=O)c1ccc(C(=O)N2CCC(c3nc4ccccc4o3)CC2)cc1 ?
HPGD block: -6%; GLA inh pH 4.5: 2; PNC inhibitor: 33; ALDH1A1 inh: 28µM*; GLA spleen mod: -1%; 12-hLO inh: 0%

What do the screens show for `COc1cc2c(cc1NC(=O)Nc1ccc(F)cc1)oc1ccccc12`?
HPGD block: inconclusive; GLA inh pH 4.5: 1; PNC inhibitor: 1; ALDH1A1 inh: 1%; GLA spleen mod: 2%; 12-hLO inh: 0%

How did CCOC(=O)C1(Cc2ccc(Cl)cc2)CCN(C(=O)c2sc(C)nc2C)CC1 do in these assays?
GLA inh pH 4.5: -4; ALDH1A1 inh: 35µM*; GLA spleen mod: 6%

Results for Cc1[nH]n(-c2ccccc2)c(=O)c1C=Nc1ccc(S(=O)(=O)Nc2nccs2)cc1 ?
GLA inh pH 4.5: -1; ALDH1A1 inh: 13µM*; GLA spleen mod: 2%

Results for C=CCN(CC=C)C(=S)NC(=O)c1ccc(OC)c(Br)c1 ?
HPGD block: -15%; GLA inh pH 4.5: 5; PNC inhibitor: -86*; ALDH1A1 inh: inconclusive; GLA spleen mod: 3%; 12-hLO inh: -15%

Results for COc1ccccc1NS(=O)(=O)c1cc(N2Cc3ccccc3C2=N)ccc1N1CCOCC1 ?
GLA inh pH 4.5: -3; ALDH1A1 inh: 8.9µM*; GLA spleen mod: -16%

How did CCCSc1nc(N2CCOCC2)c2c(c1C#N)CCCC2 do in these assays?
GLA inh pH 4.5: -10; PNC inhibitor: 25; ALDH1A1 inh: 14µM*; GLA spleen mod: -2%; 12-hLO inh: -8%

How did CCN1CCCc2cc(CN(CCN3CCOCC3)C(=S)Nc3cccc(OC)c3)ccc21 do in these assays?
GLA inh pH 4.5: -7; ALDH1A1 inh: 16µM*; GLA spleen mod: 4%

Results for CCCCc1nnc(NC(=O)Cn2cnc3ccccc3c2=O)s1 ?
GLA inh pH 4.5: 0; ALDH1A1 inh: -16%; GLA spleen mod: -5%

How did COc1ccc(-n2c(C)nc3cc(C(=O)NCc4ccc5c(c4)OCO5)ccc32)cc1 do in these assays?
HPGD block: -19%; GLA inh pH 4.5: -9; PNC inhibitor: -26; ALDH1A1 inh: 7%; GLA spleen mod: -15%; 12-hLO inh: -3%

Results for COc1cccc(NC=C2C(=O)OC3(CCCCC3)OC2=O)c1 ?
HPGD block: -24%; GLA inh pH 4.5: 5; PNC inhibitor: 22; ALDH1A1 inh: 1.6µM*; GLA spleen mod: 3%; 12-hLO inh: -7%
